PubChem BioAssay (NCI)
Compounds without any hit were thinned out: in the full panel of roughly 83,000, 20% have a hit.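 Assay: single dose, 48 h. Readout: percent growth (0 = no net growth; negative = cell death). Active: <10.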 A number with no mark means an inactive call. The source made the active and inactive calls.

Experiments:
Test in all cases: NCI-60 one-dose screen, 48 h (100 = growth as untreated, 0 = no growth, -100 = all killed)
Conditions in all cases: 10 µM
NCI-H23 lung = tested on: NCI-H23 lung
NCI-H226 lung = tested on: NCI-H226 lung
NCI-H322M lung = tested on: NCI-H322M lung
HOP-62 NSCLC = tested on: HOP-62 NSCLC
NCI-H460 lung = tested on: NCI-H460 lung
HOP-92 NSCLC = tested on: HOP-92 NSCLC
NCI-H522 lung = tested on: NCI-H522 lung
A549/ATCC NSCLC = tested on: A549/ATCC NSCLC
786-0 renal = tested on: 786-0 renal
COLO 205 colon = tested on: COLO 205 colon
DU-145 prostate = tested on: DU-145 prostate
MALME-3M melanoma = tested on: MALME-3M melanoma
MDA-MB-231 breast = tested on: MDA-MB-231 breast
RXF 393 renal = tested on: RXF 393 renal
SF-268 CNS = tested on: SF-268 CNS
SF-295 CNS = tested on: SF-295 CNS
SF-539 CNS = tested on: SF-539 CNS
UACC-257 melanoma = tested on: UACC-257 melanoma
M14 melanoma = tested on: M14 melanoma

SMILES	growth (NCI-H23 lung)	growth (NCI-H226 lung)	growth (NCI-H322M lung)	growth (HOP-62 NSCLC)	growth (NCI-H460 lung)	growth (HOP-92 NSCLC)	growth (NCI-H522 lung)	growth (A549/ATCC NSCLC)	growth (786-0 renal)	growth (COLO 205 colon)	growth (DU-145 prostate)	growth (MALME-3M melanoma)	growth (MDA-MB-231 breast)	growth (RXF 393 renal)	growth (SF-268 CNS)	growth (SF-295 CNS)	growth (SF-539 CNS)	growth (UACC-257 melanoma)	growth (M14 melanoma)
Cc1ccc(-c2nc3ccc(C(=O)N=Nc4c(O)[nH]c5ccc([N+](=O)[O-])cc45)cc3[nH]2)cc1	64.6%	45.4%	105%	88.5%	103%	44.3%	78.3%	98%	85.2%	70.9%	47.8%	57.5%	66.9%	83.5%	60.1%	93.5%	52.7%	84.8%	73.8%
CC1(C)CC[C@]2(C(=O)NCCCNCCCCNCCCN)CC[C@]3(C)C(=CC[C@@H]4[C@@]5(C)Cc6c([nH]c7ccccc67)C(C)(C)[C@@H]5CC[C@]43C)[C@H]2C1	83.7%	71.8%	101%	85%	96.5%	60.5%	79.6%	86.5%	89.1%	115%	96.3%	85.3%	-7.91% (active)	78.1%	113%	98.5%	90.7%	95.9%	59.7%
CCCS(=O)(=O)c1oc(-c2ccc(F)cc2)nc1S(=O)(=O)c1ccc(F)cc1	-42.1% (active)	64.7%	89.8%	84%	61.7%	-80.6% (active)	-92.9% (active)	82.5%	-52.2% (active)	-92.1% (active)	-85.8% (active)	-98.8% (active)	-91.9% (active)	-97.5% (active)	52.2%	78.2%	-94.2% (active)	-30.9% (active)	-37.5% (active)
N[C@@H](CSSC[C@H](N)C(=O)Nc1ccc(OCC2CCCC2)cc1)C(=O)Nc1ccc(OCC2CCCC2)cc1	-92.9% (active)	-72.5% (active)	-99.5% (active)	-90.7% (active)	-77.1% (active)	-72.8% (active)	-93.2% (active)	-90.7% (active)	-59.9% (active)	-92.5% (active)	-88.4% (active)	-63.7% (active)	-97.4% (active)	-94.1% (active)	-73.1% (active)	-90.4% (active)	-99.7% (active)	-96.1% (active)	-74.5% (active)
CC(=O)Nc1nc(-c2ccc(N3CCN(C)CC3)c(NS(=O)(=O)c3ccc(C(F)(F)F)cc3)c2)cs1	55.8%	40.1%	88.2%	63.7%	31.3%	9.58% (active)	11.4%	55.5%	-62.5% (active)	36%	23.3%	38.1%	24.2%	-47% (active)	41.1%	46%	-86.4% (active)	49.5%	-3.51% (active)
COc1cccc(-c2nn(-c3ccccc3)cc2-c2ccnc(NCCCNC(=O)Nc3ccc(F)cc3)c2)c1	17%	16.4%	43.7%	7.43% (active)	15.2%	-25% (active)	-3.16% (active)	15.1%	-11.3% (active)	-0.929% (active)	54.1%	-24.7% (active)	-1.32% (active)	0.912% (active)	26.1%	-40.5% (active)	-29.9% (active)	-11.9% (active)	-21% (active)
C=CC(=O)Nc1nc(-c2cccc(NS(=O)(=O)c3cccc4c(N(C)C)cccc34)c2)cs1	-3.14% (active)	6.89% (active)	56.2%	31.2%	-32.8% (active)	-49.2% (active)	-76.9% (active)	19.3%	-82.5% (active)	-56.3% (active)	3.39% (active)	-76.1% (active)	-63.8% (active)	-98.7% (active)	0.14% (active)	37.8%	-100% (active)	-29.3% (active)	-78.7% (active)
